According to PubChem BioAssay (NCATS):
Records with an inconclusive call do not appear. Entries that show only a call come without a potency. The source made the active and inactive calls. Unless noted, calls come from the whole dose curve; as a rule, active = well fitted curve in the direction sought with a large enough effect; inconclusive = small, poorly fitted or top-dose-only effect, or another doubt; inactive = no such curve, though single readings can be large; an effect the other way counts as inactive or inconclusive.

What was measured:
[1] = biological target: Calcium and integrin-binding protein 1 (Homo sapiens) (UniProt Q99828); experiment: Primary qHTS for Identification of Calcium Integrin Binding Protein 1 (CIB1) Competitor (AID 1508620);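 note: GST tagged CIB1 binding a fluorescein labelled alphaIIb integrin peptide tracer; top concentration of the series differs between compounds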
Chain of Calcium and integrin-binding protein 1 (Homo sapiens) (Q99828 whole entry, looked up): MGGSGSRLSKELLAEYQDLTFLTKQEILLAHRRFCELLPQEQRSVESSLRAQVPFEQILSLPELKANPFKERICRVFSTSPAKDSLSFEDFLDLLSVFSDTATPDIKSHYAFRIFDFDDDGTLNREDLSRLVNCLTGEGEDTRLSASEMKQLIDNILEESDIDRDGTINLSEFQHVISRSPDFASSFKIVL
Procedure, shortened: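 CIB1-GST (1 uM final) and compound incubated 15 min at room temperature before adding FITC-alphaIIb peptide tracer (100 nM final). Competition for binding read by fluorescence polarization (ex 480, em 540) after another 15 min at room temperature.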

[2] = biological target: Cytochrome P450 2D6 (Homo sapiens) (UniProt P10635); experiment: Cytochrome P450 family 2 subfamily D member 6 (CYP2D6) small molecule antagonists: luciferase biochemical (cell-free) qHTS assay (AID 1645840; active = well fitted curve in the direction sought with a large enough effect in the repeat runs; an effect the other way counts as inactive or inconclusive; note: nearly all actives have a fitted effect of over 55% in size; note: potency is the fitted concentration of half-maximal effect)
Chain of Cytochrome P450 2D6 (Homo sapiens) (P10635 whole entry, looked up): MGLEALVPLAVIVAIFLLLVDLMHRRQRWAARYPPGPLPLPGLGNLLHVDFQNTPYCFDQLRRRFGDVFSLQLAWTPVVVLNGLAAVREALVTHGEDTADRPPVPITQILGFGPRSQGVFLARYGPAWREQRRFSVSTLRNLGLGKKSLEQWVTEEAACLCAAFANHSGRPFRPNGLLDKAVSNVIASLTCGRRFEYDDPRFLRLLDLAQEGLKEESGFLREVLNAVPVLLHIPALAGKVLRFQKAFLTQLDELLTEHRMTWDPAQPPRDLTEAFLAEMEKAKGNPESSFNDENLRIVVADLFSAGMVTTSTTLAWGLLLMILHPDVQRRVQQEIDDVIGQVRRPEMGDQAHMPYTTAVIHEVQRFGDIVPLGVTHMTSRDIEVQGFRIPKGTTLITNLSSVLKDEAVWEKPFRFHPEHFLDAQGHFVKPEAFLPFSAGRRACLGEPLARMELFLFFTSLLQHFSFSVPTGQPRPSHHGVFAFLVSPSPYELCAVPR
Procedure, shortened: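 P450-Glo CYP2D6 system: proluciferin substrate converted by enzyme to luciferin, read by luminescence proportional to activity. Enzyme-substrate mix with compound 10 min at room temperature, then NADPH regeneration 1 h before detection reagent.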

[3] = Primary qHTS for inhibitors of nuclear receptor binding SET domain protein 2 (NSD2) in an isogenic RCH-ACV NSD2 p.E1099K mutant (9B) (AID 1645876); note: nearly all actives have a fitted effect of over 70% in size; note: potency is the fitted concentration of half-maximal effect
[4] = Primary qHTS for inhibitors of nuclear receptor binding SET domain protein 2 (NSD2) in an RCH-ACV wild type WT cells (2C) (AID 1645877); note: nearly all actives have a fitted effect of over 70% in size; note: potency is the fitted concentration of half-maximal effect
[5] = biological target: Catechol O-methyltransferase (Homo sapiens) (UniProt P21964); experiment: Confirmatory Screen for Target Class Profiling of Small Molecule Inhibitors of Methyltransferases (AID 1745852); details: MTase-Glo luminescence, SAH detection, recombinant enzyme; measured here: COMT max response; stronger effect = lower value
Chain of Catechol O-methyltransferase (Homo sapiens) (P21964 whole entry, looked up): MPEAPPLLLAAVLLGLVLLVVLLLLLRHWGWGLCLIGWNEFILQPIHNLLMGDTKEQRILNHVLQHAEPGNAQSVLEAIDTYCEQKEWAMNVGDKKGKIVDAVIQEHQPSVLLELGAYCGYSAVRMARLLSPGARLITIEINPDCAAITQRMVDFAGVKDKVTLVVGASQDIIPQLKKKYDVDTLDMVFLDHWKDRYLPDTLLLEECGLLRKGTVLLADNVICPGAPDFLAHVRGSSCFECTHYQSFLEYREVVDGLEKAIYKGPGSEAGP

[6] = biological target: Guanidinoacetate N-methyltransferase (Homo sapiens) (UniProt Q14353); experiment: as above; details: activity change, negative = inhibition: at 57.3 µM (top of the series) unless noted
[7] = biological target: Nicotinamide N-methyltransferase (Homo sapiens) (UniProt P40261); experiment: as above; details: MTase-Glo luminescence, SAH detection, recombinant enzyme; measured here: NNMT max response; stronger effect = lower value
Chain of Nicotinamide N-methyltransferase (Homo sapiens) (P40261 whole entry, looked up): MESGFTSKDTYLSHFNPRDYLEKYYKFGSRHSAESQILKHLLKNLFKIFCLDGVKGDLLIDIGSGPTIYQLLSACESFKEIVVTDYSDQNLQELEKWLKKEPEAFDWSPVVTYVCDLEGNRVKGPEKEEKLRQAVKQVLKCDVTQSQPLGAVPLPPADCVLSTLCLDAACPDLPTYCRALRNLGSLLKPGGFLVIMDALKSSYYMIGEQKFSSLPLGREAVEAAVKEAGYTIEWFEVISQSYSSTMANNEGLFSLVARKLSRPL

[8] = biological target: Phenylethanolamine N-methyltransferase (Homo sapiens) (UniProt P11086); experiment: as above; details: MTase-Glo luminescence, SAH detection, recombinant enzyme; measured here: PNMT max response; stronger effect = lower value
Chain of Phenylethanolamine N-methyltransferase (Homo sapiens) (P11086 whole entry, looked up): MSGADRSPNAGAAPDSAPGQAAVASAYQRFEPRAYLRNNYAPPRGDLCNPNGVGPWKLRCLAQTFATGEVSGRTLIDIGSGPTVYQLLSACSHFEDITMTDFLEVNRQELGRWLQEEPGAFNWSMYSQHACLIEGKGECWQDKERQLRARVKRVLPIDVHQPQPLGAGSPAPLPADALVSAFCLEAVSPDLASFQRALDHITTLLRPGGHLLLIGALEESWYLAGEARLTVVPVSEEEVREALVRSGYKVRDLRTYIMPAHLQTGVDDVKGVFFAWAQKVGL

[9] = biological target: Cytochrome P450 2C9 (Homo sapiens) (UniProt P11712); experiment: Cytochrome P450 family 2 subfamily C member 9 (CYP2C9) small molecule antagonists: luciferase biochemical (cell-free) qHTS assay (AID 1645842; active = well fitted curve in the direction sought with a large enough effect in the repeat runs; an effect the other way counts as inactive or inconclusive; note: nearly all actives have a fitted effect of over 55% in size; note: potency is the fitted concentration of half-maximal effect)
Chain of Cytochrome P450 2C9 (Homo sapiens) (P11712 whole entry, looked up): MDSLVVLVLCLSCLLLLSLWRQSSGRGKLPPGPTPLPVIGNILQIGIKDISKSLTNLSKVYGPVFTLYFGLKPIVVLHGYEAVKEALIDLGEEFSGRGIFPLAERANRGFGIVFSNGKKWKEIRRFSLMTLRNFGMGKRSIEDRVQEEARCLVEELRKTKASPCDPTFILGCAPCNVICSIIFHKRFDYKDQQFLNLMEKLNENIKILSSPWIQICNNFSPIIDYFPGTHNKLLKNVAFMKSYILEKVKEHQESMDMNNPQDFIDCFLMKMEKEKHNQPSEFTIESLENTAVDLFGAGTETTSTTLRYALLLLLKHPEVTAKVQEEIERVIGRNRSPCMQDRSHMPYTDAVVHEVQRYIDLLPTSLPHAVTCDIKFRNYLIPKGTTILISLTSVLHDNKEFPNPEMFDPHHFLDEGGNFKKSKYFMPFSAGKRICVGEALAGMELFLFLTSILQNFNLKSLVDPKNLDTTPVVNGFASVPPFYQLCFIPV
Procedure, shortened: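 P450-Glo CYP2C9 system: proluciferin substrate with enzyme in mix containing 0.4% BSA, 10 min at room temperature, then NADPH regeneration solution added and incubated 1 h at 37C. Detection reagent stopped reaction; luminescence read after 20 min as RLU.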

[10] = NCATS anti-infectives library activity on the primary C. elegans qHTS viability assay (AID 1745855; calls by dose curve)
Procedure, shortened: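 GFP read-out by 488 nm laser cytometry at day 0, 3 and 7, gated on object perimeter, area and peak intensity, scored viability of PE254-GFP-FLuc worms exposed to compound in S medium with bacterial capsules at 21 °C.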

[11] = biological target: Cytochrome P450 3A4 (Homo sapiens) (UniProt P08684); experiment: Cytochrome P450 family 3 subfamily A member 4 (CYP3A4) small molecule antagonists: luciferase qHTS assay (AID 1645841; active = well fitted curve in the direction sought with a large enough effect in the repeat runs; an effect the other way counts as inactive or inconclusive; note: nearly all actives have a fitted effect of over 45% in size)
Chain of Cytochrome P450 3A4 (Homo sapiens) (P08684 whole entry, looked up): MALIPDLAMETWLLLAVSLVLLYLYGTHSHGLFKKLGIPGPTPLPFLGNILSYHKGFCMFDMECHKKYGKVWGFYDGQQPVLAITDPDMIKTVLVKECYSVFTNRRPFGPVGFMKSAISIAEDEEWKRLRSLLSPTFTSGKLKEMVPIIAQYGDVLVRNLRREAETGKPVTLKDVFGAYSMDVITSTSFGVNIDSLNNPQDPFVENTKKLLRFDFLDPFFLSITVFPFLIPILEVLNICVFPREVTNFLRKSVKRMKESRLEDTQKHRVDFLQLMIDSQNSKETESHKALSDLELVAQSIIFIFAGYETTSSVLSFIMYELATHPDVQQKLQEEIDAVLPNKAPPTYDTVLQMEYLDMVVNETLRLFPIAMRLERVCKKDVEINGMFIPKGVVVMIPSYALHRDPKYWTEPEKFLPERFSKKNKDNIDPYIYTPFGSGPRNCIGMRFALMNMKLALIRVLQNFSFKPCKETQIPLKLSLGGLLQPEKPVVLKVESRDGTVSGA
Procedure, shortened: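 Luminescent CYP3A4 activity readout: compounds plus enzyme-substrate mix 10 min at room temperature, reaction started with NADPH regenerating system for 1 h, stopped with detection reagent, read after 20 min. Ketoconazole served as control.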

Structure (SMILES): Cc1ncc(CCCN(C)C)cc1Nc1ncc2c(n1)-c1ccc(C(F)(F)F)cc1NC(=S)C2
- Potency [1]: inactive
- Potency [2]: 13.5 µM (active)
- Potency [3]: 0.0916 µM (active)
- Potency [4]: 0.129 µM (active)
- activity [5]: -3.05%
- activity change, negative = inhibition [6]: 2.13%
- activity [7]: -20.1%
- activity [8]: -4.31%

Structure (SMILES): COC(=O)N[C@@H](C)CNc1nccc(-c2cn(C(C)C)nc2-c2cc(Cl)cc(NS(C)(=O)=O)c2F)n1
- Potency [1]: inactive
- Potency [9]: inactive
- Potency [3]: inactive

Structure (SMILES): COc1ccc2cc(C(C)C(=O)Oc3ccc(C(N)=S)cc3)ccc2c1 (stereo not drawn)
- Potency [1]: inactive
- Potency [9]: 21.3 µM (active)
- Potency [3]: inactive
- Potency [4]: inactive

Structure (SMILES): O=C(Nc1c(-c2cccs2)nc2ccccn12)c1ccc(Cl)cc1
- Potency [1]: inactive
- Potency [9]: 15.1 µM (active)
- Potency [3]: inactive
- Potency [4]: inactive

Structure (SMILES): Cc1nc2ccc(Oc3ccc(F)cc3)cc2c(=O)n1C[C@H]1CCCN(C(C)C)C1
- Potency [1]: inactive
- Potency [9]: inactive

Structure (SMILES): COC(=O)[C@@]1(c2ccc(C)cc2)C[C@H]1CN1CCC(O)(c2ccccc2)CC1
- Potency [1]: inactive
- Potency [2]: 2.68 µM (active)
- Potency [10]: inactive

Structure (SMILES): N#Cc1cnc2cnc(NCc3cccnc3)cc2c1Nc1ccc(F)c(Cl)c1
- Potency [1]: inactive
- Potency [2]: 0.756 µM (active)
- activity [5]: -10.6%
- activity change, negative = inhibition [6]: -3.05%
- activity [7]: -57.3%
- activity [8]: -6.2%

Structure (SMILES): CC(=O)N1CCN(Cc2ccc([C@H](C)Nc3nccc(N4C(=O)OC[C@@H]4C(C)C)n3)cc2)CC1
- Potency [1]: inactive
- Potency [9]: 23.9 µM (active)
- Potency [3]: inactive

Structure (SMILES): C[C@@H](O)[C@H](NC(=O)c1ccc(C#Cc2ccc(CN3CCOCC3)cc2)cc1)C(=O)NO
- Potency [1]: inactive
- Potency [2]: inactive
- Potency [4]: inactive

Structure (SMILES): CCCCNc1ccc(-c2ccc(CN3CCOCC3)cn2)c(NC2CCC(O)CC2)c1 (stereo not drawn)
- Potency [1]: inactive
- Potency [11]: inactive
